From ChEMBL document CHEMBL3433997, “St. Jude Leishmania screening dataset” (2016)

These compounds were tested against Solute carrier family 2, facilitated glucose transporter member 1 (Homo sapiens) (UniProt P11166) (assay: ST_JUDE_LEISH: Cytotoxicity at 2uM final concentration against transgenic Leishmania Mexicana promastigotes LmGLUT1 that are glucose transport deficient and complemented with the human glucose transporter GLUT1. Activity is measured by DNA content using SYBR green in vitro).
Chain of Solute carrier family 2, facilitated glucose transporter member 1 (Homo sapiens) (P11166 whole entry): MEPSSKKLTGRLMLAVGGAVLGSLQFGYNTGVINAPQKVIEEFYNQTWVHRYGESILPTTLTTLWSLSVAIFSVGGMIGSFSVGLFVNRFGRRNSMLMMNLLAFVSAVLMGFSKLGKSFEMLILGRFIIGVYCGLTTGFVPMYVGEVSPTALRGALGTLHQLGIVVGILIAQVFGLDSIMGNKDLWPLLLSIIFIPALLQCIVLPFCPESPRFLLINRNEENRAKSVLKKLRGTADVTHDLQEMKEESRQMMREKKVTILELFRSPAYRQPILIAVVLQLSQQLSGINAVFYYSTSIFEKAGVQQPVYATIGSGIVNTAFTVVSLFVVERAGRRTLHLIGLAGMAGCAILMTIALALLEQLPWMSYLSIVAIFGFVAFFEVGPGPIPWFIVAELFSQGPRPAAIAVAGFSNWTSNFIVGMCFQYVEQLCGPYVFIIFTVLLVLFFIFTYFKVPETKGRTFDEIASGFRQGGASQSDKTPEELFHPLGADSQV
Type: functional
`COc1cccc(CC(=O)NC2CCN(c3ccnc4cc(Cl)ccc34)C2)c1` (stereo unspecified) gave an inhibition of 0.02%. `CN(Cc1cccc(O)c1)C1CCCN(c2cc(NC(=O)c3ccc(F)cc3)ccn2)C1` (stereo unspecified) was tested, and the inhibition was 3.85%. In the case of `COc1ccc(NC(=O)CCNc2cc(C)nc(NCc3ccccc3C)n2)cc1`, the inhibition is reported as 5.23%. Compound `COc1cccc(CN2CCCN(Cc3cccc(NC(=O)c4ccc(Cl)c(Cl)c4)c3)CC2)c1` has an inhibition of 4.43%. `O=C(CNC1CCCCC1)Nc1cccc(C(=O)Nc2cccc(C(F)(F)F)c2)c1` showed an inhibition of -1.07%. With `CSc1ccc(CN2CCC(NC(=O)c3ccc(-c4cccc(Cl)c4)s3)CC2)cc1` the inhibition was 7.55%. Work on `CCN(CC)CCNc1nccc(N(C)c2ccc(NC(=O)Nc3cc(C(F)(F)F)ccc3F)cc2)n1` yielded an inhibition of 5.98%. With `Cc1cc(NCCCOc2ccc(Cl)cc2)nc(NCc2ccccc2)n1` the inhibition was 18.8%. With `CC(C)C(NC(=O)Cc1cccc2ccccc12)C(=O)Nc1cccc(C#N)c1` (stereo unspecified) the inhibition was 2.08%. Compound `O=C(Nc1ccc(Cl)c(C(F)(F)F)c1)c1ccc(Cl)c([N+](=O)[O-])c1` has an inhibition of 6.41%. With `N=C(N)c1ccc(NCc2cccc(C(=O)O)c2)cc1` the inhibition was 1.02%. `Cc1c(-c2cccc(C(C)(C)NC3CCN(Cc4ccccc4)CC3)c2)cnc(N)c1C` showed an inhibition of 2.58%. `CC[C@H](C)CNC(=O)c1cccc(-c2cccc(CNCC3CNCCCO3)c2)n1` (stereo partly specified) gave an inhibition of -0.08%. With `COc1cc2nc(N3CCC(CNC(=O)c4ccc(C(C)=O)cc4)CC3)nc(N)c2cc1OC` the inhibition was 2.39%. Compound `O=C(/C=C/c1ccc(I)cc1)NCCCCCN1CCC(c2c[nH]c3ccccc23)CC1` has an inhibition of 3.43%. `O=C(Cn1c(CCc2cccc(F)c2F)cc(=O)c2cccnc21)N(CCn1ccnc1)Cc1ccc(-c2ccc(C(F)(F)F)cc2)cc1` showed an inhibition of -0.44%.
